Measured values published in PubChem BioAssay (EPA / NIEHS).
Inconclusive results are not listed. Active and inactive are the calls of the source. How the source made its calls, unless noted: active means hit-call score of the fitted dose curve at least 0.9, where 1 is the maximum; inconclusive means response in the unintended direction; inactive means score below 0.9.

How the values were obtained:
[1] = biological target: Estrogen receptor (Homo sapiens) (UniProt P03372); assay: ATG_ERa_TRANS: Attagene TRANS-FACTORIAL HepG2 Assay for human Estrogen Receptor alpha (ERa) (AID 2282970); conditions: HepG2 Attagene TRANS ERa GAL4 reporter, mRNA
Chain of Estrogen receptor (Homo sapiens) (P03372 whole entry, looked up, the tested form may be a part): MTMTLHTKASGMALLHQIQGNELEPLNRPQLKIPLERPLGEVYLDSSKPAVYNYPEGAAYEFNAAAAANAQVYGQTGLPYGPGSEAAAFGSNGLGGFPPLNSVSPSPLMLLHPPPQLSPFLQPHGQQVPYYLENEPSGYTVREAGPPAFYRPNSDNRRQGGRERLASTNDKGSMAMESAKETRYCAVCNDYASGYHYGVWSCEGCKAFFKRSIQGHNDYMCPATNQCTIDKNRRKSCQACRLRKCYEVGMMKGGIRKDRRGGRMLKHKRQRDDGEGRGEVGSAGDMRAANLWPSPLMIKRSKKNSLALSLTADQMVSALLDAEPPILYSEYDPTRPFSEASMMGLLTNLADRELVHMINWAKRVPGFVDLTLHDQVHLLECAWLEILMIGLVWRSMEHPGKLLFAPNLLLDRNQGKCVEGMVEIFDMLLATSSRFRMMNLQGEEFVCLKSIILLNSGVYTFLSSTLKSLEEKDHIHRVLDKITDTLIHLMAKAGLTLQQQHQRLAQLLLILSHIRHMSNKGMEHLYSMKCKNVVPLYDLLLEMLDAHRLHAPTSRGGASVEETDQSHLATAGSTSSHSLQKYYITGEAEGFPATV
In short: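 After 24 h of compound treatment, RNA from HepG2 cells bearing transfected GAL4-UAS reporter constructs is converted to cDNA, amplified and fluorescently labelled. Capillary electrophoresis resolves the ERa-linked reporter; DMSO serves as negative control.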

[2] = biological target: Steroid hormone receptor ERR1 (Homo sapiens) (UniProt P11474); assay: ATG_ERRa_TRANS: Attagene TRANS-FACTORIAL HepG2 Assay for human Estrogen-Related Receptor alpha (ERRa) (AID 2282971); conditions: HepG2 Attagene TRANS reporter, ERRa transactivation
In short: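 Transfected HepG2, 24 h dosing, ERRa-Gal4 chimera driving GAL4-UAS reporter. Readout: reporter mRNA via RT-PCR plus capillary electrophoresis (fluorescence). Positive direction vs DMSO control.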

[3] = biological target: X-box-binding protein 1 (Homo sapiens) (UniProt P17861); assay: ATG_Xbp1_CIS: Attagene CIS-FACTORIAL HepG2 Assay for human X-box Binding Protein 1 (XBP1) (AID 2282972; active means hit-call score of the fitted dose curve at least 0.9, where 1 is the maximum; inactive means score below 0.9); conditions: HepG2 XBP1 cis-element reporter, Attagene multiplex; actives raise or lower the signal
Chain of X-box-binding protein 1 (Homo sapiens) (P17861 whole entry, looked up): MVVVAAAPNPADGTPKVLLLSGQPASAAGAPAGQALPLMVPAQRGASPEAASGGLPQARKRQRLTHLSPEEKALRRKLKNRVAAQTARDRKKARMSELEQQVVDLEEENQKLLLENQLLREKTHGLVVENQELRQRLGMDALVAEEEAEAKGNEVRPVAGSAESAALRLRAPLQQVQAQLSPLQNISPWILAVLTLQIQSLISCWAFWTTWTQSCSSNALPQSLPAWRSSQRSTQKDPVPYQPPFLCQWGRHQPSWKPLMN
In short: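 HepG2, transient MRTU transfection (cis-promoter driven), 24 h compound exposure. Total RNA → oligo(dT) RT → PCR → 6-FAM labeling → HpaI cut → CE. Bidirectional fit vs DMSO.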

[4] = biological target: Estrogen-related receptor gamma (Homo sapiens) (UniProt P62508); assay: ATG_ERRg_TRANS: Attagene TRANS-FACTORIAL HepG2 Assay for human Estrogen-Related Receptor gamma (ERRg) (AID 2282977); conditions: HepG2 Attagene TRANS reporter, ERRg transactivation;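 further: hits increase reporter signal over DMSO so potencies reflect activators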
Chain of Estrogen-related receptor gamma (Homo sapiens) (P62508 whole entry, looked up, the tested form may be a part): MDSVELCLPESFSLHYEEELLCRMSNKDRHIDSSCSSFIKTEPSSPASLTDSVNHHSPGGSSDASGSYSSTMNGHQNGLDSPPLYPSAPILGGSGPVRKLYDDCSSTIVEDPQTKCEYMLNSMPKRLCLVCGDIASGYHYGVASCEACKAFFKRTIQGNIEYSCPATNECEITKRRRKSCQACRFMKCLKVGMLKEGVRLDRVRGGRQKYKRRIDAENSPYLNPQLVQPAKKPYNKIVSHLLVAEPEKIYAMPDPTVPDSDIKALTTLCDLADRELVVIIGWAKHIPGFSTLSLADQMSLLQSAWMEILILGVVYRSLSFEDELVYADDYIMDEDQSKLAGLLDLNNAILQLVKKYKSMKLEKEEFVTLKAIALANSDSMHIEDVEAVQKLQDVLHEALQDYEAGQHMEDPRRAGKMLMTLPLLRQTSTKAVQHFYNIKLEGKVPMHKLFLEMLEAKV
In short: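 HepG2 cells transiently transfected with multiplexed GAL4-UAS reporter units and chimeric NR-Gal4 constructs were exposed to test chemicals for 24 h. Reporter mRNA was measured by RT-PCR, 6-FAM primer extension, HpaI digestion and capillary electrophoresis; gain-of-signal versus DMSO.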

[5] = biological target: Bile acid receptor (Homo sapiens) (UniProt Q96RI1); assay: ATG_FXR_TRANS: Attagene TRANS-FACTORIAL HepG2 Assay for Farnesoid X Receptor (FXR) (AID 2282979); conditions: HepG2 Attagene TRANS FXR-GAL4 reporter transcription;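 further: hits raise reporter mRNA above DMSO so AC50 marks FXR activation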
Chain of Bile acid receptor (Homo sapiens) (Q96RI1 whole entry, looked up, the tested form may be a part): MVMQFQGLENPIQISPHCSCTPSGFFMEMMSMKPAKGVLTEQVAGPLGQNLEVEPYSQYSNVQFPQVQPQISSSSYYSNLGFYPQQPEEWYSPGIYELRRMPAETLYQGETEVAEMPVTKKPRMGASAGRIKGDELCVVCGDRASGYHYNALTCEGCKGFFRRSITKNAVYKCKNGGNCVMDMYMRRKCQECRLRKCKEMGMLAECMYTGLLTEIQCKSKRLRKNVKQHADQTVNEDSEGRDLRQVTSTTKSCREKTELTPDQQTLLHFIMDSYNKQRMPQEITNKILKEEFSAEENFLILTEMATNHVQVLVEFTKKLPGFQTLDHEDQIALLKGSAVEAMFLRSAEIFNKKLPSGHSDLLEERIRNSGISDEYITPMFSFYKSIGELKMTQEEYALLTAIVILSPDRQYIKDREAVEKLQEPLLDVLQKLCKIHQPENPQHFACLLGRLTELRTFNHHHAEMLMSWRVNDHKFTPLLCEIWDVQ
In short: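 Read-out: fluorescent reporter transcripts quantified by capillary electrophoresis after RT-PCR of total RNA. Source cells were HepG2 transiently carrying chimeric NR-GAL4 plus GAL4-UAS reporter units, dosed 24 h. Activity fitted upward relative to DMSO baseline.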

[6] = biological target: Hepatocyte nuclear factor 4-alpha (Homo sapiens) (UniProt P41235); assay: ATG_HNF4a_TRANS: Attagene TRANS-FACTORIAL HepG2 Assay for human Hepatocyte Nuclear Factor 4 alpha (HNF4a) (AID 2282982); conditions: HepG2 HNF4a transactivation reporter, mRNA readout
Chain of Hepatocyte nuclear factor 4-alpha (Homo sapiens) (P41235 whole entry, looked up, the tested form may be a part): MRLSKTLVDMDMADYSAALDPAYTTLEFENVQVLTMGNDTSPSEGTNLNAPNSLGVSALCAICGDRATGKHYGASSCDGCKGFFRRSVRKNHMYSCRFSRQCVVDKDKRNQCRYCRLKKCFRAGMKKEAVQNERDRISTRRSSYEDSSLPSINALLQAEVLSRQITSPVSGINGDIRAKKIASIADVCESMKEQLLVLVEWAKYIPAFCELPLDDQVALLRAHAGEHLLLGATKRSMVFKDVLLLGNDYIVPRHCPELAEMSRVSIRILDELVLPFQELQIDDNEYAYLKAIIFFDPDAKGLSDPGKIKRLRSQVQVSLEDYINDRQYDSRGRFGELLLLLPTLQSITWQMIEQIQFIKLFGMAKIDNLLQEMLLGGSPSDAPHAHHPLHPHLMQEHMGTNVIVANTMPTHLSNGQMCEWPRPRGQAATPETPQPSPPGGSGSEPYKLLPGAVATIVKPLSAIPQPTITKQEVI
In short: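 HepG2 cells transiently transfected with multiplexed GAL4-UAS reporter units responsive to chimeric NR-GAL4 proteins; compound exposure 24 h. Reporter mRNA quantified by RT-PCR, 6-FAM labelling, HpaI digestion and capillary electrophoresis; gain of signal versus DMSO baseline.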

[7] = ATG_M_06_TRANS: Attagene TRANS-FACTORIAL HepG2 Assay for M06 Transcription Factor (Internal Marker) (AID 2282983); conditions: HepG2 Attagene TRANS M06 internal marker reporter
In short: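 After a 24 h chemical treatment of transfected HepG2, RNA underwent DNase I treatment, reverse transcription and reporter-specific PCR; labelled, HpaI-digested products were sized by capillary electrophoresis. Signal increase relative to DMSO defined activity.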

[8] = biological target: Transcriptional activator Myb (Homo sapiens) (UniProt P10242); assay: ATG_Myb_CIS: Attagene CIS-FACTORIAL HepG2 Assay for human Myeloblastosis (Myb) Proto-Oncogene Transcription Factor (AID 2282986; active means hit-call score of the fitted dose curve at least 0.9, where 1 is the maximum; inactive means score below 0.9); conditions: HepG2 Attagene CIS-FACTORIAL Myb reporter transcription; actives raise or lower the signal
Chain of Transcriptional activator Myb (Homo sapiens) (P10242 whole entry, looked up): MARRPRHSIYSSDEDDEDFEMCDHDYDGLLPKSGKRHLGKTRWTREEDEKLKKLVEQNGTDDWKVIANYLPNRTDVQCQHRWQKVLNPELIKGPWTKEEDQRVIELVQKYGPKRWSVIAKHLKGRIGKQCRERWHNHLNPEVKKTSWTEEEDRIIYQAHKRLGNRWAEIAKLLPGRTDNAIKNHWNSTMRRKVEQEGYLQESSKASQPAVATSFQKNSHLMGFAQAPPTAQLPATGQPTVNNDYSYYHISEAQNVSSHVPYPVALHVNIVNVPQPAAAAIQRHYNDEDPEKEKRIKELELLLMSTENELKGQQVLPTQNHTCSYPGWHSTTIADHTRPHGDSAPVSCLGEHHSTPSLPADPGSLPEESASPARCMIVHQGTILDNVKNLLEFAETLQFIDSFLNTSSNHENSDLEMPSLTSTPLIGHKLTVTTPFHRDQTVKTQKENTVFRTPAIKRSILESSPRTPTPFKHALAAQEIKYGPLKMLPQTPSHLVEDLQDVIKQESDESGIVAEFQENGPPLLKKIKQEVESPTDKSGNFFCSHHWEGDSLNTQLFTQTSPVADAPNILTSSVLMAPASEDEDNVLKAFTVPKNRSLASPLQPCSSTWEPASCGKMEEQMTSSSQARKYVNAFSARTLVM
In short: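 Reporter mRNA is quantified by RT-PCR and capillary electrophoresis 24 h after dosing HepG2 cells transfected with cis-regulated reporter units, which track endogenous transcription factor activity. Gain and loss of signal are fitted versus DMSO baseline.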

[9] = biological target: Nuclear respiratory factor 1 (Homo sapiens) (UniProt Q16656); assay: ATG_NRF1_CIS: Attagene CIS-FACTORIAL HepG2 Assay for human Nuclear Respiratory Factor 1 (NRF1) Orphan Gene (AID 2282987; active means hit-call score of the fitted dose curve at least 0.9, where 1 is the maximum; inactive means score below 0.9); conditions: HepG2 NRF1 cis-element reporter, Attagene multiplex; actives raise or lower the signal
Chain of Nuclear respiratory factor 1 (Homo sapiens) (Q16656 whole entry, looked up): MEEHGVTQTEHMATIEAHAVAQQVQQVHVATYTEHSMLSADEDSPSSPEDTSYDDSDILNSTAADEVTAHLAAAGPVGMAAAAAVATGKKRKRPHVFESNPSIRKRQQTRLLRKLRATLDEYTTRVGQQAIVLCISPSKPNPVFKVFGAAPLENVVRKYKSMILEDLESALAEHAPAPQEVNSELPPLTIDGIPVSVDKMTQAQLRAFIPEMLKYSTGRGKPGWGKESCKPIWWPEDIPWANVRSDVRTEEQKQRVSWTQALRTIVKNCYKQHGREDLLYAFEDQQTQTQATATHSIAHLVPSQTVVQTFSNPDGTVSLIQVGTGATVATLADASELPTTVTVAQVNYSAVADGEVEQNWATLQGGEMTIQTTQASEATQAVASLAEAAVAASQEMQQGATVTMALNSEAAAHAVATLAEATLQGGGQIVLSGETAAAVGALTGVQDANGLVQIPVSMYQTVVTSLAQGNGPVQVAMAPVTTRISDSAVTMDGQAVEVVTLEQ
In short: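 Endogenous NRF1-driven reporter transcription in transfected HepG2 cells after 24 h treatment. Readout: RT-PCR products, 6-FAM labelled and resolved by capillary electrophoresis; changes fitted both directions relative to DMSO.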

[10] = ATG_NFI_CIS: Attagene CIS-FACTORIAL HepG2 Assay for human Nuclear Factor I (NFI) (AID 2282989; active means hit-call score of the fitted dose curve at least 0.9, where 1 is the maximum; inactive means score below 0.9); conditions: HepG2 cis-regulatory reporter, NFI response element transcription; actives raise or lower the signal
In short: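 HepG2, transient MRTU, 24 h exposure; RNA→cDNA→PCR→FAM label→HpaI→CE fluorescence. Bidirectional fit, DMSO = baseline.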

[11] = biological target: Myc proto-oncogene protein (Homo sapiens) (UniProt P01106); assay: ATG_Myc_CIS: Attagene CIS-FACTORIAL HepG2 Assay for human Myelocytomatosis (Myc) Proto-Oncogene Transcription Factor (AID 2282990; active means hit-call score of the fitted dose curve at least 0.9, where 1 is the maximum; inactive means score below 0.9); conditions: HepG2, Attagene cis-reporter transcription factor activity; actives raise or lower the signal
Chain of Myc proto-oncogene protein (Homo sapiens) (P01106 whole entry, looked up): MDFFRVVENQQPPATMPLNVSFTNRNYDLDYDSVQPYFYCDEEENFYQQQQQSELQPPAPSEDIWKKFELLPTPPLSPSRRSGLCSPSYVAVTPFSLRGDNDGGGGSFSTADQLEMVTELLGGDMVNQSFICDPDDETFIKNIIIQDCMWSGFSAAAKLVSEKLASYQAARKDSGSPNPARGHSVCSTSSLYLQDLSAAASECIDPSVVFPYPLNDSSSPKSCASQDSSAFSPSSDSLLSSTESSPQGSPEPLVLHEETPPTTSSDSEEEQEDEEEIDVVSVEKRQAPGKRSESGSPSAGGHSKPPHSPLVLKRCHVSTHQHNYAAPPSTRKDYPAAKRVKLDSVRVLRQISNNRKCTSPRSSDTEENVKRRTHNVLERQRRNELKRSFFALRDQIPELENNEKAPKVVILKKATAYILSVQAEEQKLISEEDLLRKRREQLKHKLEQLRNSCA
In short: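 Multiplexed cis-reporter transcription in HepG2 cells after 24 h chemical treatment. Reporter mRNA measured by RT-PCR and capillary electrophoresis fluorescence; activity fitted bidirectionally against DMSO control.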

[12] = ATG_M_19_TRANS: Attagene TRANS-FACTORIAL HepG2 Assay for M19 Transcription Factor (Internal Marker) (AID 2282974); conditions: HepG2 Attagene TRANS-FACTORIAL M19 internal marker reporter
In short: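 Background-control readout: after 24 h chemical exposure of transfected HepG2 carrying GAL4-driven reporter units, RNA was reverse-transcribed, amplified, fluorescently labeled and sized by capillary electrophoresis; gain-of-signal fit against DMSO.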

[13] = biological target: Oxysterols receptor LXR-beta (Homo sapiens) (UniProt P55055); assay: ATG_LXRb_TRANS: Attagene TRANS-FACTORIAL HepG2 Assay for human Liver X Receptor beta (LXRb) (AID 2282981); conditions: HepG2 Attagene TRANS GAL4-LXRb reporter, mRNA
In short: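 HepG2 cells transiently transfected with multiple reporter transcription units carrying chimeric NR-Gal4 proteins acting on GAL4-UAS reporters; compound exposure 24 h. Reporter mRNA quantified by RT-PCR, 6-FAM labelling, HpaI digestion and capillary electrophoresis; gain of signal versus DMSO.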

[14] = ATG_M_32_TRANS: Attagene TRANS-FACTORIAL HepG2 Assay for M32 Transcription Factor (Internal Marker) (AID 2282984); conditions: HepG2 Attagene TRANS M32 internal marker reporter;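 further: transcript level of a background control reporter unit measured by RT-PCR and capillary electrophoresis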
In short: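 HepG2 cells transiently transfected with multiple GAL4-UAS reporter transcription units, dosed for 24 hours; reporter mRNA quantified by RT-PCR, 6-FAM primer extension, HpaI digestion and capillary electrophoresis. Gain-of-signal fitted versus DMSO baseline; internal background-control marker.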

[15] = biological target: Nuclear receptor subfamily 4 group A member 2 (Homo sapiens) (UniProt P43354); assay: ATG_NURR1_TRANS: Attagene TRANS-FACTORIAL HepG2 Assay for human Nuclear Receptor Related Protein 1 (NURR1) (AID 2282985); conditions: HepG2 Attagene TRANS reporter, mRNA readout
In short: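 HepG2 cells transiently transfected with GAL4-UAS reporter units and chimeric NR-Gal4 constructs; chemical exposure 24 h. Reporter mRNA quantified by RT-PCR, fluorescent labelling and capillary electrophoresis; gain of signal fitted relative to DMSO baseline.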

[16] = ATG_GAL4_TRANS: Attagene TRANS-FACTORIAL HepG2 Assay for GAL4 (Internal Marker) (AID 2282976); conditions: HepG2 Attagene TRANS GAL4 internal marker reporter
In short: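 RT-PCR/capillary electrophoresis readout of reporter mRNA. HepG2, transient MRTU transfection (GAL4-UAS reporters), 24 h compound exposure. Background-control endpoint, positive direction vs DMSO baseline.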

[17] = biological target: Glucocorticoid receptor (Homo sapiens) (UniProt P04150); assay: ATG_GR_TRANS: Attagene TRANS-FACTORIAL HepG2 Assay for human Glucocorticoid Receptor (GR) (AID 2282978); conditions: HepG2 Attagene TRANS GR reporter, mRNA transcription;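 further: activators score as hits since higher reporter transcript over DMSO is fitted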
Chain of Glucocorticoid receptor (Homo sapiens) (P04150 whole entry, looked up, the tested form may be a part): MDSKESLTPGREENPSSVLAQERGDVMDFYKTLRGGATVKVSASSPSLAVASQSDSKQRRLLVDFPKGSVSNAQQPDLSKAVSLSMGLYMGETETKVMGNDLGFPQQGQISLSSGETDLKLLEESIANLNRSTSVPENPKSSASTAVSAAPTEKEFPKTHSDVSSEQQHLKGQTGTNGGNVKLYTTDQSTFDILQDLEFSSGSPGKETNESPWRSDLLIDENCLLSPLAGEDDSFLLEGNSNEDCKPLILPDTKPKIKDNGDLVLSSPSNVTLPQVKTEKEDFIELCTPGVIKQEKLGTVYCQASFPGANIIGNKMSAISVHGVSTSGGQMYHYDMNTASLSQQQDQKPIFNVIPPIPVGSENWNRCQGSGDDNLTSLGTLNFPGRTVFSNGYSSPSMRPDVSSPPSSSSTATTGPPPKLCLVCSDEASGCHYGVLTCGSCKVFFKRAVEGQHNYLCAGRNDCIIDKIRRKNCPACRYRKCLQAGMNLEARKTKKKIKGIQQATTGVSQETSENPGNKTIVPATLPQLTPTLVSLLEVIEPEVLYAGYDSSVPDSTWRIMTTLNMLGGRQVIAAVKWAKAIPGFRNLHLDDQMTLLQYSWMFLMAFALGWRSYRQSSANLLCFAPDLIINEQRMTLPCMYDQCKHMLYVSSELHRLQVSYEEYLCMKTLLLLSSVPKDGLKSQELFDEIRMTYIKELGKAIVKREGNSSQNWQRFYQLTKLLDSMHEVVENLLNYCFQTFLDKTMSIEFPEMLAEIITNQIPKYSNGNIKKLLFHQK
In short: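 Readout is reporter transcript from a chimeric GR-Gal4 acting on GAL4-UAS in transfected human HepG2 liver cells after 24 h exposure, quantified by RT-PCR and capillary electrophoresis. Activation fitted upward against DMSO.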

[18] = biological target: Androgen receptor (Homo sapiens) (UniProt P10275); assay: ATG_AR_TRANS: Attagene TRANS-FACTORIAL HepG2 Assay for human Androgen Receptor (AR) (AID 2282973); conditions: HepG2 Attagene TRANS-FACTORIAL AR reporter transcription
In short: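 Readout is reporter transcript abundance, quantified by fluorescent RT-PCR products separated on capillary electrophoresis. Human HepG2 liver cells carried transiently transfected NR-Gal4 chimera plus GAL4-UAS reporter constructs and were dosed for 24 h; activity scored upward versus DMSO.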

[19] = biological target: Oxysterols receptor LXR-alpha (Homo sapiens) (UniProt Q13133); assay: ATG_LXRa_TRANS: Attagene TRANS-FACTORIAL HepG2 Assay for human Liver X Receptor alpha (LXRa) (AID 2282980); conditions: HepG2 Attagene TRANS reporter, LXRa transactivation
In short: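 Read-out: reporter transcript levels by RT-PCR plus capillary electrophoresis, fluorescence intensity. Transiently transfected HepG2, exogenous NR-GAL4 chimera, GAL4-UAS reporters; 24 h compound exposure. Activity = increase over DMSO negative control.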

Measured: AC50

C=CC(=O)OCC(COC(=O)C=C)(COC(=O)C=C)COC(=O)C=C
inactive: [1] | [2] | [5] | [7] | [9] | [10] | [11]
active: [3] 8.13 µM | [4] 100 µM | [6] 44.6 µM | [8] 24.5 µM

[F][Sn]([c]1ccccc1)([c]1ccccc1)[c]1ccccc1
active: [3] 0.326 µM | [15] 0.00363 µM | [8] 2.24 µM | [9] 0.294 µM | [10] 0.312 µM | [11] 2.12 µM
inactive: [1] | [12] | [5] | [13] | [6] | [14]

C=CCc1ccccc1O
active: [1] 48.6 µM
not listed: [2] | [15] | [18] | [19]
inactive: all other assays above

O=S1(=O)OC(c2cc(Br)c(O)c(Br)c2)(c2cc(Br)c(O)c(Br)c2)c2ccccc21
inactive: [1] | [3] | [18] | [5] | [14] | [8] | [9] | [10] | [11]

O=[N+]([O-])c1ccc(Nc2ccccc2)cc1
not listed: [2] | [9] | [12] | [14] | [16] | [18] | [19]
inactive: all other assays above

CCCCCCCCCCBr
inactive: [3] | [12] | [4] | [17] | [6] | [14] | [15] | [9] | [10] | [11]
active: [1] 33.3 µM

CC(=O)CN(CC(C)=O)N=O
not listed: [4] | [5] | [12] | [13] | [15] | [18] | [19]
inactive: all other assays above

O=NN1CCOCC1
inactive: [1] | [3] | [16] | [15] | [8] | [9] | [10] | [11]

CC(=O)C(F)(F)C(F)(F)F
not listed: [2] | [4] | [12] | [13] | [14] | [15] | [19]
inactive: all other assays above

Nc1ccc(Br)cc1
active: [17] 100 µM
not listed: [2] | [4] | [18]
inactive: all other assays above
